Results taken from PubChem BioAssay.

The compounds below were run against 6-phosphogluconate dehydrogenase, decarboxylating (Homo sapiens) (UniProt P52209) (assay: 6PGD enzyme inhibitors, primary screen, biochemical, human, recombinant enzyme, NADPH absorbance (AID 1159550)). Settings: recombinant 6PGD, NADPH absorbance 341 nm; at 10 µM; active compounds read high;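 active means at least 20% inhibition of 6-phosphogluconate dehydrogenase activity; inactive means the rest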.
Sequence of 6-phosphogluconate dehydrogenase, decarboxylating (Homo sapiens) (P52209 whole entry, looked up): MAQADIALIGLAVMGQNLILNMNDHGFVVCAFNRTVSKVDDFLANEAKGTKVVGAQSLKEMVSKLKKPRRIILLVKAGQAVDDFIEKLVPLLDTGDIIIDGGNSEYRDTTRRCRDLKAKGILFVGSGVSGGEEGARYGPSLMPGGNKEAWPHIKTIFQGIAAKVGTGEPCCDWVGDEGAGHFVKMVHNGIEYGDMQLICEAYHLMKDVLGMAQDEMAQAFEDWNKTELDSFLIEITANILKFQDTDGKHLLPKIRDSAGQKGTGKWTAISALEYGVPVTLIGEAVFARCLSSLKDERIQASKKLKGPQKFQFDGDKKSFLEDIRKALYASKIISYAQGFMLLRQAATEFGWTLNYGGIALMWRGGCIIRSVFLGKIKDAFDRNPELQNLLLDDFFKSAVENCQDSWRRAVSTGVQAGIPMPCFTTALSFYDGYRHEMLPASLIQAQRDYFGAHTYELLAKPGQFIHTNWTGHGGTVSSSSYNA

inhibition, inactive:
CCC(=O)OCC(=O)[C@@]1(OC(=O)CC)[C@@H](C)CC2C3CCC4=CC(=O)C=C[C@]4(C)[C@@]3(F)C(O)C[C@@]21C (stereo partly drawn) -9.91%
COc1ccc(-c2coc3cc(O)c(OC)cc3c2=O)cc1 10.5%
CC1(C)C=Cc2c(cc3occ(-c4ccc5c(c4)OCO5)c(=O)c3c2O)O1 -4.68%
COc1ccc(C2COc3c(ccc(O)c3OC)C2)c(OC)c1O (stereo not drawn) -5.05%
CCOC(=O)C1(O)Oc2cc(OC)cc(OC)c2C(=O)C1c1ccccc1 (stereo not drawn) -4.01%
COc1ccc(-c2coc3c(OC)c(OC)cc(OC)c3c2=O)cc1 4.09%
CNC(C)[C@@H]1CC[C@@H](N)[C@@H](OC2C(O)[C@@H](OC3OC[C@](C)(O)C(NC)[C@H]3O)[C@H](N)C[C@@H]2N)O1 (stereo partly drawn) 1.04%
COc1cc2c(cc1O)[C@@H](Cc1ccc(O)cc1)N(C)CC2 0.499%
Nc1nc2ncc(C(=O)O)nc2c(=O)[nH]1 13.3%
CC(=O)O[C@H]1CCC2(C)C(=CCC3C2CCC2(C)C3CC3OC4(CCC(C)CO4)C(C)C32)C1 (stereo partly drawn) -0.838%
Nc1ccccn1 -0.139%
CC(=O)O[C@H]1CC[C@]2(C)[C@H]3C(=O)C=C4[C@@H]5[C@@H](C)[C@H](C)CC[C@]5(C(=O)O)CC[C@@]4(C)[C@]3(C)CC[C@H]2C1(C)C 4.87%
CC[C@@H](CC[C@@H](C)[C@H]1CC[C@H]2[C@@H]3CC[C@H]4C[C@@H](O)CC[C@]4(C)[C@H]3CC[C@]12C)C(C)C -13.2%
